CBX7 AlphaScr – CBX7 chromodomain binding inhibitors, primary screen, biochemical, AlphaScreen; Chromobox protein homolog 7 (Homo sapiens), O95931; AlphaScreen His6-CBX7 / biotin-H3K27me3 peptide binding; active compounds read low; normalised signal (fraction of DMSO) (test concentration not listed); 1.1% of 66,000 active; AID 1224903, 2016; in the data active = normalised signal below about 0.5
Target sequence (O95931 whole entry, looked up): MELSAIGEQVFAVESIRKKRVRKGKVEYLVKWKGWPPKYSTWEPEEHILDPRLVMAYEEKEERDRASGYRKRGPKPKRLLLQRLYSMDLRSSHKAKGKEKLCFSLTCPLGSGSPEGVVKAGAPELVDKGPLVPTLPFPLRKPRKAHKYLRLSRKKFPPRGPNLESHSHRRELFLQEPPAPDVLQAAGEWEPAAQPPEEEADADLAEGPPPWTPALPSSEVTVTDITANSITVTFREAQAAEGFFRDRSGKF
Large screens that a line does not name were inactive; ! = not confirmed by another sample. Shown is part of a subset that was picked to be rich in hits.

Cc1cccc(C)c1Nc1c(-c2ccsc2)nc2ncccn12	none
CCCCN1CCCc2cc(CN(CCCN3CCOCC3)C(=O)Nc3ccc(C)c(C)c3)ccc21	CBX7 AlphaScr 0.22
Cc1ccc(-c2nc3ncccn3c2NC2CCCC2)cc1	none
NC(=O)c1ccc(-c2ncc(-c3ccccc3)o2)cc1	CBX7 AlphaScr 0.424
O=C(Nc1nc(-c2nc3ccccc3s2)cs1)c1ccc(S(=O)(=O)N2CCCCCC2)cc1	none
CCOC(=O)CCCCC(=O)c1[nH]c(=O)[nH]c1CSc1nnc2c(n1)[nH]c1ccccc12	CBX7 AlphaScr 0.42
CCCS(=O)(=O)c1c(S(=O)(=O)CCC)c2cc(-c3ccncc3)ccn2c1C(N)=O	none
CCOc1cc2c(cc1OCC)C1C(C(=O)NC3CC3)c3ccccc3C(=O)N1CC2 (centres undefined)	none
O=C(Nc1nc(-c2ccccn2)cs1)c1ccc(S(=O)(=O)N2CCCCC2)cc1	CBX7 AlphaScr 0
c1ccc(Nc2c(-c3ccccn3)nc3ccccn23)cc1	CBX7 AlphaScr 0.24
COc1ccccc1Nc1nnc(Cc2cccnc2)c2ccccc12	none
CCN(CC)S(=O)(=O)c1ccc2c(c1)N(CC(=O)Nc1ccc(C)cn1)C(=O)CO2	none
CCOc1ccc(CNc2ccc3c(c2)ncn3-c2ccc(C)cc2)cc1	none
CCOCCCNC(=O)c1ccc2c(c1)N(Cc1ccccc1Cl)C(=O)c1ccccc1S2	none
O=C(NCCc1c[nH]c2ccccc12)c1csc2c1CCCC2	none
Cc1cccn2c(Nc3ccc4c(c3)OCCO4)c(-c3ccsc3)nc12	none
CC1=C(C(=O)Nc2cccc(C)n2)C(c2cccc(Cl)c2)C2=C(CC(C)(C)CC2=O)N1 (centres undefined)	none
Cc1ccc(NC(=O)c2sc(-c3ccccc3)nc2C)cc1	none
Cc1ccc(-c2cn(-c3ccccc3)c(SCC(=O)NC3CCCCC3)n2)cc1	none
Cc1cccn2c(Nc3ccc4c(c3)OCCO4)c(-c3ccc(N(C)C)cc3)nc12	CBX7 AlphaScr 0.41
COc1ccccc1-c1c(C)nn2c(NCCCN3CCOCC3)cc(C)nc12	none
COc1ccccc1Nc1nc(-c2c(C)nc3ccccn23)cs1	none
CCN1CCN(c2oc(COc3ccccc3)nc2C#N)CC1	none
COc1cc2c(C(=O)N(C)c3cc(Cl)ccc3C)cn(CC(C)C)c(=O)c2cc1OC	none
Cc1oc(-c2ccc(Cl)cc2)nc1CN1CCCC(C(=O)NCc2ccc(F)cc2)C1 (centres undefined)	none
COc1ccc(Cl)cc1NC(=O)c1cc2c(s1)-c1c(C)cccc1OC2	none
COc1ccc(C2c3c(-c4ccccc4)n[nH]c3C(=O)N2c2ccccc2)cc1 (centres undefined)	CBX7 AlphaScr 0.38
COc1ccc(NC(=O)CCC(=O)Nc2ccc3nc(N4CCN(C)CC4)cc(C)c3c2)cc1Cl	none
COc1ccccc1Nc1nc(-c2c(C)nc3sccn23)cs1	CBX7 AlphaScr 0.32
Cc1c(-c2ccccc2)[nH]n2c(=O)c3c(nc12)CCC3	none
CCN(CC)S(=O)(=O)c1ccc(C(=O)Nc2nnc(-c3ccc(Cl)s3)o2)cc1	none
COc1cccc2sc(NC(=O)c3ccccc3NS(=O)(=O)c3ccc(C)cc3)nc12	none
O=C(Nc1nc(-c2ccncc2)cs1)c1ccc(S(=O)(=O)N2CCCCCC2)cc1	none
Cc1cccc(C)c1Nc1c(-c2cccs2)nc2ccccn12	none
CC(C)CCNC(=O)C1CC(=O)N(c2ccc(F)c(Cl)c2)C1 (centres undefined)	none
COc1ccc(N2CCN(c3oc(COc4ccccc4F)nc3C#N)CC2)cc1	none
CCCCNc1nc(SCC(=O)NC(C)CC)nc2ccccc12 (centres undefined)	none
Cc1ccc(NCC(O)Cn2c3c(c4cc(C)ccc42)CCCC3)c(C)c1 (centres undefined)	CBX7 AlphaScr 0.475
CCCCN(CCCNC(=O)Cn1nc(-c2ccccc2)ccc1=O)Cc1ccccc1	none
COc1ccc(-c2nc3cc(Br)c(C)c(C)c3nc2-c2ccc(OC)cc2)cc1	none
Clc1ccc(-c2cnc(-c3ccncc3)o2)cc1	none
COc1ccc(-c2noc(-c3cccc(Cl)c3)n2)cc1	none
O=C(Cn1ncc2ccsc2c1=O)NCc1ccc(Cl)cc1	none
COCCNC(=O)CSc1nc(-c2cccc(C)c2)[nH]c1-c1ccccc1	none
CC(C)c1ccc(Nc2c(-c3ccccn3)nc3ccccn23)cc1	CBX7 AlphaScr 0.21
N#Cc1nc(COc2ccc(F)cc2)oc1NCCc1ccccc1	none
CC1CCN(c2oc(COc3ccc(Cl)cc3)nc2C#N)CC1	CBX7 AlphaScr 0.36
CCOC(=O)c1ccccc1NC(=O)CC1Nc2cc(C)c(C)cc2NC1=O (centres undefined)	none
Cc1ccc(-c2noc(-c3ccccc3C)n2)cc1	none
O=C(NCc1cccc(Cl)c1)c1cc2ccccn2n1	none
CC(C)c1ccc(C2c3c(-c4ccccc4)n[nH]c3C(=O)N2c2ccccc2)cc1 (centres undefined)	none
CCc1cc2c(oc(=O)c3ccccc32)c(CN2CCN(C)CC2)c1O	CBX7 AlphaScr 0.345
Cc1ccccc1NC(=O)C1(S(=O)(=O)c2ccc(Cl)cc2)CC1	none
N#Cc1nc(COc2ccccc2F)oc1N1CCN(c2ccccc2)CC1	CBX7 AlphaScr 0.48
COc1ccc(Nc2oc(COc3ccccc3F)nc2C#N)cc1	none
CCCN1CCCc2cc(CN(CCCOC)C(=O)Nc3ccc(C)c(C)c3)ccc21	none
CCc1cc2c(=O)c(-c3nc4ccccc4n3C)c(C)oc2c(CN2CCCCC2)c1O	none
CCCNC(=O)c1nc(-c2ccc(C)cc2)oc1C	none
Cc1cccn2c(Nc3ccc4c(c3)OCCO4)c(-c3cccc(Cl)c3)nc12	none
Cc1ccc2nc(-c3ccsc3)c(Nc3c(C)cccc3C)n2c1	none
COc1ccc(NC(=O)Cn2cnc3c(nnn3Cc3ccc(C)cc3)c2=O)cc1	none
CCN1CCCc2cc(CN(CCN3CCOCC3)C(=O)Nc3ccc(Cl)cc3)ccc21	none
CCCCOc1ccc(C(=O)Nc2nc(-c3ccc(CC)cc3)cs2)cc1	none
COc1ccccc1C(=O)NCCc1c(C)[nH]c2ccc(OC(F)(F)F)cc12	none
CCc1cc(-c2[nH]ncc2Oc2ccccc2)c(O)cc1OC	none
Cc1ccc(OCc2nc(C#N)c(N3CCN(c4ccccc4)CC3)o2)cc1	CBX7 AlphaScr 0.46
Cc1nc2ccccn2c1-c1csc(Nc2ccc(Br)cc2Br)n1	none
O=C(CCCN1C(=O)CSc2ncccc21)NCCc1ccccc1	none
CCOc1ccc(-c2nnc(OCC)c3ccccc23)cc1	none
COc1nc(OC)nc(-n2cnc(NC(=O)Nc3ccc(Cl)cc3)n2)n1	CBX7 AlphaScr 0.245
Cc1cc(C)c(C(=O)c2ccc(-c3nnc(-c4ccccc4)o3)cc2)c(C)c1	none
CCOC(=O)N1CCN(C(=O)c2cc3c(-c4ccc(OC)c(OC)c4)nn(C)c3s2)CC1	none
Cc1ccccc1OCc1nc(C#N)c(NCCCn2ccnc2)o1	none
O=C(Nc1cccc(C(F)(F)F)c1)C1CCCN(S(=O)(=O)c2cccnc2)C1 (centres undefined)	none
Cn1c(=O)c(=O)n(C)c2cc(S(=O)(=O)NCc3ccc4c(c3)OCO4)ccc21	none
Cn1c(C(=O)N2CCC(C(=O)NCCCN3CCCC3)CC2)cc2sccc21	none
Cc1ccc(Nc2nc(-c3c(C)nc4sccn34)cs2)c(C)c1	CBX7 AlphaScr 0.42!
Cc1ccc(-c2nc3ncccn3c2Nc2c(C)cccc2C)cc1	none
CC(C)CCn1c(=O)c(-c2ccc3ccccc3n2)cc2ccccc21	none
